Measurements from ChEMBL document CHEMBL3988442, “University of Dundee, Small-Polar-MMV Screening Library” (2021).
The whole screen tested about 48,000 compounds, of which about 13,000 (27%) showed an effect of 50% or more. The list shows a part of the results.

Each molecule was assayed on Wolbachia pipientis (assay: Anti-Wolbachia Cell-Based Screen). Conditions: 5 µM.
Assay type: functional
Set-up: scale not given: in the data most compounds retested in dose-response had high values

Point of comparison: CN(C)CCO[C@@H]1CC[C@H]2[C@H]1OCCN2C(=O)CCc1ccccc1.O=C(O)C(F)(F)F, “Percent Effect” value -7.187%. Against it:
- Cc1cnc(CNC(=O)N(Cc2ccccc2)CC(C)(C)O)s1 — lower, -9.272%
- CCN1CCN(C(=O)CCC2CCN(C(C)CSC)CC2)CC1 (stereo not given) — higher, 2.757%
- COC(=O)C(C)(C)NC(=O)c1cc2sc(N(C)C)nc2s1 — higher, -3.943%
- CN1CCCN(c2nc3c(cnn3C(C)(C)C)c(=O)[nH]2)CC1 — higher, -5.062%
- Cc1c(C2NC3(CCCC3)C(=O)N2CC2CC2)cc(C#N)n1C (stereo not given) — lower, -11.2%
- CN(Cc1cc(Cl)c2c(c1)OCO2)Cc1cscn1 — higher, 1.61%
- CCOc1ccc(NC(=O)NCc2csc(NC)n2)cc1C — higher, -0.8345%
- CCc1ncnc2c1CCN(C(=O)c1cccn1C)CC2 — lower, -9.929%
- Cc1cccc(N2CCCC3(C2)CN(S(=O)(=O)C2CC2)CCO3)c1.O=C(O)C(F)(F)F (stereo not given) — higher, -4.65%
- CC(=O)N1CCC(Cc2cccc(-c3ccnn3C)n2)CC1 — higher, 116.5%
- NC(=O)c1cccc(CC2CCN(C(=O)CO)C2)c1 (stereo not given) — lower, -21.34%
- Cc1noc(C)c1-c1cccc(CC2CCN(C(=O)CCC(=O)O)C2)n1 (stereo not given) — higher, 2.064%
- Cc1noc(C)c1CN1CC2(CCN(C(=O)c3cscn3)CC2)CC1=O — higher, 4.447%
- Cc1noc(C)c1-c1cccc(CC2CCN(C(=O)c3cscn3)C2)n1 (stereo not given) — higher, 131.4%
- Cc1ccccc1C(=O)NC[C@@H]1CCN(C(=O)c2cscn2)C[C@H]1O — higher, 3.097%
- Cc1noc(C)c1-c1cccc(CC2CCN(C(=O)CN)C2)n1 (stereo not given) — higher, 128.9%
- CCn1c(CC2CCN(C(=O)c3ccnn3C)CC2)n[nH]c1=O — higher, 13.3%
- CN1CCC(Cc2nc(-c3ccnn3C)n(Cc3ccccc3)n2)CC1 — higher, -2.907%
- CC(=O)N1CCC(Cc2cccc(-c3c(C)noc3C)n2)C1 (stereo not given) — higher, 135.5%
- c1ccc(-c2cnc(CN3CCn4c(nnc4C4CC4)C3)o2)cc1 — lower, -9.736%
- CN(Cc1ccc2nonc2c1)C(=O)CCc1cc2n(n1)CCCNC2 — lower, -9.744%
- CN(CCC1CCCCO1)c1nncc(-c2ccccc2)n1 (stereo not given) — higher, 3.225%
- c1ccc(C2CCCN2C2CCSCC2)nc1 (stereo not given) — lower, -12.25%
- Cc1cc(N(C)C)nc(N2CCCC2c2cc(C)on2)n1 (stereo not given) — higher, 41.35%
- Cc1cc(C2CCC2)nc(N(C)CCc2ccccn2)n1 — higher, 10.11%
- Cc1cc(N(C)C)nc(N2CCCC2c2ccccn2)n1 (stereo not given) — higher, 92.86%
- CN(C)c1cc(C(F)(F)F)nc(N2CCCC2c2ccccn2)n1 (stereo not given) — higher, 96.36%
- c1ccc(C2CCCN2C2CSCCSC2)nc1 (stereo not given) — higher, 20.29%
- Cc1nc(N2CCN(C(=O)c3ccccc3)CC2)cc(-n2ccnc2)n1 — higher, -0.4006%
- CCCC1CN(CC(C)C)C(=O)c2cccnc2O1 (stereo not given) — higher, 72.42%
- COCCN1C[C@@H]2CN(c3ncccn3)C[C@@H]2C1=O — higher, 3.665%
- CC(C)CN1C[C@H](COCc2ccccc2)Oc2ncccc2C1=O — higher, 89.35%
- COCCN1CCCC(O)(CN2CCN(c3ncccc3C)CC2)C1=O (stereo not given) — lower, -16.41%
- Cc1cnc(C(=O)N2CCC(COCc3ccccc3)C2)cn1 (stereo not given) — higher, 0.6759%
- CCCC1CN(CCOc2ccccc2)C(=O)c2cccnc2O1 (stereo not given) — higher, 157.7%
- CCCC1CN(CCOC)C(=O)c2cccnc2O1 (stereo not given) — higher, 110.6%
- CCC(C)Oc1ccccc1CN1Cc2ncccc2C1=O (stereo not given) — higher, 3.69%
- CCOc1ccccc1CCN1Cc2ncccc2C1=O — higher, 5.291%
- CC(C)(C)C(=O)N1CCC(COCc2ccccc2)C1 (stereo not given) — higher, 14.31%
- O=S1(=O)COCCN1CCOc1ccccc1 — lower, -11.75%
- CCOc1ncccc1CN1Cc2ncccc2C1=O — higher, 24.49%
- O=C(NC1CC1)N1CCC2(CC1)CC(N1CCOCC1)c1ccccc12.O=C(O)C(F)(F)F (stereo not given) — higher, 2.797%
- CCS(=O)(=O)NCCCNC1CSCCc2ccccc21 (stereo not given) — higher, 1.268%
- O=C(O)C(F)(F)F.O=C(O)C(F)(F)F.O=C1[C@@H]2CCN(Cc3ccccn3)C[C@@H]2OCCN1c1ccccc1 — higher, 5.214%
- CCNC(=O)[C@@H]1C[C@H](N)CN1C1CCN(c2ccccc2OC)CC1 — higher, -4.243%
- COc1cc(C(=O)NCC2CCCN(Cc3ccco3)C2)ccn1 (stereo not given) — higher, 2.476%
- CC(C)Cc1cc(C(=O)NCC2CCN(c3ccccc3F)C2)on1 (stereo not given) — lower, -10.11%
- CC(C)Cc1cc(C(=O)NCC2CCCN(Cc3ccco3)C2)on1 (stereo not given) — higher, 50.17%
- Cc1cc(C(=O)N2CCO[C@H]3[C@H](OCCN(C)C)CC[C@@H]32)c(C)[nH]1.O=C(O)C(F)(F)F — higher, 104.2%
- Cc1occc1C(=O)N1CCO[C@H]2[C@H](OCc3cccnc3)CC[C@@H]21.O=C(O)C(F)(F)F — higher, 4.513%
- Cc1ccoc1C(=O)N1CCO[C@H]2[C@H](OCCN(C)C)CC[C@@H]21.O=C(O)C(F)(F)F — lower, -19.8%
- Cc1occc1C(=O)N1CCO[C@H]2[C@H](OCc3ccccn3)CC[C@@H]21.O=C(O)C(F)(F)F — higher, -3.941%
- COc1ccc(C(=O)N2CCO[C@H]3[C@@H](OCC4CC4)CC[C@@H]32)cc1F — lower, -14.51%
- Cc1ccccc1C(=O)N1CCO[C@H]2[C@H](OCCN(C)C)CC[C@@H]21.O=C(O)C(F)(F)F — higher, 99.34%
- CN(C)CCO[C@@H]1CC[C@H]2[C@H]1OCCN2C(=O)c1ccccc1F — higher, 79.95%
- Cc1cc(C(=O)N2CCO[C@H]3[C@H](Oc4ccccn4)CC[C@@H]32)c(C)[nH]1.O=C(O)C(F)(F)F — higher, -3.803%
- Cc1c(C(=O)N2CCCC(O)(CN(C)C)CC2)c2cc(O)ccc2n1C (stereo not given) — lower, -7.516%
- CC(=O)N1CCC(Nc2ccc(Br)cc2C#N)C1 (stereo not given) — lower, -20.23%
- Cc1ccsc1C(=O)N1CCC(Nc2cccnc2)CC1 — higher, 82.28%
- Cc1cc(C(=O)N2CCC(Nc3cccnc3)CC2)c(C)s1 — higher, 98.75%
- Cc1cc(C(=O)N2CCC(NC(=O)c3cccnc3)CC2)c(C)o1 — lower, -8.9%
- COc1cc(C)sc1C(=O)N1CCC(Nc2cccnc2)CC1 — lower, -10.68%
- Cc1nc(C)c(C(=O)N2CCC(Nc3cccnc3)CC2)s1 — higher, 6.028%
- O=C(CCn1ccc2ccccc21)N1CCC(Nc2cccnc2)CC1 — lower, -9.935%
